{"source": "PubChem BioAssay (Tox21)", "note": "Inconclusive results are not listed. Entries that show only a call come without a potency. Unmarked numbers belong to inactive results. Calls of active or inactive are those of the source. The call rests on the fitted dose curve; in most records, active means well fitted inhibition curve with a large enough effect in the repeat runs; inconclusive means weak or mixed curves; inactive means no such curve, though single readings can be large or run the other way. Potency means the concentration at half of the fitted maximal effect.", "data": [{"target": "Cytochrome P450 3A4 (Homo sapiens) (UniProt P08684)", "sequence (P08684 whole entry, looked up)": "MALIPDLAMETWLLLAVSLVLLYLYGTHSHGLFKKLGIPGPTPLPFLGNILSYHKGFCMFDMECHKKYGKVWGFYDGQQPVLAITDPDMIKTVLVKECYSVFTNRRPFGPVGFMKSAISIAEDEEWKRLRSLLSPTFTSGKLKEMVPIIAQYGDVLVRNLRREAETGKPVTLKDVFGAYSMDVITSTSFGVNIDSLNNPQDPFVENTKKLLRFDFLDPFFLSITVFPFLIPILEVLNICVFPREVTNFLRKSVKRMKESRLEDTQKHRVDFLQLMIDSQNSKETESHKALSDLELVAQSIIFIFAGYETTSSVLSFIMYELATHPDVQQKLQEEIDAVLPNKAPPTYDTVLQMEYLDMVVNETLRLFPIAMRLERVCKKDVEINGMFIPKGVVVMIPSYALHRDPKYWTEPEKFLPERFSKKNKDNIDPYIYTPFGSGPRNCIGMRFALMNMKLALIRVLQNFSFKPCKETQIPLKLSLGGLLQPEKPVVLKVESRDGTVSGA", "assay": "Cytochrome P450 Family 3 Subfamily A Member 4 (CYP3A4) small molecule antagonists: luciferase reporter qHTS assay (AID 1671201); further: nearly all actives have a fitted effect of over 50% in size", "settings": "P450-Glo CYP3A4 enzyme, luciferin luminescence, 1 h; series mostly up to 115 µM", "excerpt": "National Center for Advancing Translational Sciences [NCATS]\nU.S. Environmental Protection Agency [EPA]\nNational Institutes of Environmental Health Sciences [NIEHS]\nNational Toxicology Program [NTP]\nU.S. Food and Drug Administration [FDA]\nCytochrome P450 (CYP) enzymes are membrane-bound hemeproteins that play a key role in metabolism of drugs and xenobiotics. Evaluation of the effect of chemicals on CYP isozymes is useful to minimize the adverse drug reactions and toxicities in drug development process. Tox21 chemicals were tested for their effect on CYP enzyme activities by using P450-Glo (TM) screening systems (Promega Corporation, Madison, WI). These systems provide a luminescent method containing proluciferin substrates and are converted to luciferin products by CYP isozymes. The luciferin products formed are detected with a luciferin detection reagent, and the amount of light produced is proportional to CYP activity. P450-Glo (TM) CYP3A4 screening system (Catalog. No. V9910) was used to detect the compounds that interfere in CYP3A4 activity. The positive control compound used for CYP3A4 assay is ketoconazole (Sigma-Aldrich, St. Louis, MO).\nTox21 Assay Protocol Summary:\nTwo ul of enzyme-substrate mix was dispensed into medium binding white/solid 1536-well plates (Greiner Bio-One North America Inc., Monroe, NC) using a BioRaptr Flying Reagent Dispenser (FRD, Beckman Coulter, Brea, CA). Compounds dissolved in DMSO and positive control (ketoconazole) were transferred to the assay plates at 23 nl using a Pintool station (Wako, San Diego, CA). The assay plates were incubated at room temperature for 10 min. Then 2 ul of NADPH regeneration solution was added to each well of the assay plates using an FRD and incubated at room temperature for 1 h. The reaction was stopped by adding 4 ul of detection reagent using an FRD and after 20 min incubation at room temperature the luminescence signal was measured using a ViewLux plate reader (Perkin Elmer, Shelton, CT). Data were expressed as relative luminescence units.", "values": [{"smiles": "c1ccccc1", "Potency": "inactive"}, {"smiles": "CCCCC(C)C(=O)O", "note": "(stereo not given)", "Potency": "inactive"}, {"smiles": "O=S(=O)(O)CCO", "Potency": "inactive"}, {"smiles": "CCC(O)C(C)(C)C", "note": "(stereo not given)", "Potency": "inactive"}, {"smiles": "O=S(=O)(O)SSS(=O)(=O)O", "Potency": "inactive"}, {"smiles": "O=C(O)c1c(Cl)ccc(Cl)c1Cl", "Potency": "inactive"}, {"smiles": "CC(=O)c1ccc(OCC(=O)N2CCCCC2)cc1", "Potency": "inactive"}, {"smiles": "CCCCCCCCCCCCC1CO1", "note": "(stereo not given)", "Potency": "inactive"}, {"smiles": "COC(OC)C(C)c1ccccc1", "note": "(stereo not given)", "Potency": "inactive"}, {"smiles": "C[C@H]1O[C@H](O[C@H]2[C@H](O)[C@@H](O)[C@@H](O[C@H]3[C@H](O)[C@@H](O)[C@H](O)O[C@@H]3CO)O[C@@H]2CO)[C@H](O)[C@@H](O)[C@@H]1N[C@H]1C=C(CO)[C@@H](O)[C@H](O)[C@H]1O", "Potency": "inactive"}, {"smiles": "COc1ccc(N=Nc2cc(C)c(N=Nc3ccc(S(=O)(=O)O)cc3)cc2OC)cc1", "Potency": "inactive"}, {"smiles": "O=C1OC(=O)c2cc(Oc3ccc4c(c3)C(=O)OC4=O)ccc21", "Potency": "inactive"}, {"smiles": "Nc1nc(=O)n([C@@H]2O[C@H](CO)[C@@H](O)[C@@H]2F)cc1I", "Potency": "inactive"}, {"smiles": "COCC(=O)Nc1c(I)c(C(=O)NCC(O)CO)c(I)c(C(=O)N(C)CC(O)CO)c1I", "note": "(stereo not given)", "Potency": "inactive"}, {"smiles": "CCCCCCCCCCCCCC(=O)OC", "Potency": "inactive"}, {"smiles": "Cc1cccc(NC(=S)N(C)C)c1", "Potency": "inactive"}, {"smiles": "O=C(O)Cc1cccc(-c2cc(CCCCCCc3ccc(O[C@H]4O[C@H](CO)[C@@H](O)[C@H](O)[C@@H]4O)c(-c4cccc(CC(=O)O)c4)c3)ccc2O[C@H]2O[C@H](CO)[C@@H](O)[C@H](O)[C@@H]2O)c1", "activity change, negative = inhibition": "0.205% [at 0.435 µM]"}, {"smiles": "Cc1nc([N+](=O)[O-])cn1-c1ccc([N+](=O)[O-])cc1", "Potency": "inactive"}, {"smiles": "CC(C)C(=O)c1ccccc1", "Potency": "inactive"}, {"smiles": "CCCCCCCC/C=C\\CCCCCCCC(=O)OC[C@@H](O)[C@H]1OC[C@H](O)[C@H]1O", "Potency": "inactive"}, {"smiles": "CNC(=O)C(c1ccccc1)c1ccccc1", "Potency": "inactive"}, {"smiles": "Nc1ccc(/C=C/c2ccc(N)cc2S(=O)(=O)O)c(S(=O)(=O)O)c1", "activity change, negative = inhibition": "15.4% [at 0.435 µM]"}, {"smiles": "COC(=O)CCC(=O)O", "Potency": "inactive"}, {"smiles": "C=CCOc1cc(Cl)ccc1C(=O)NCCN(CC)CC", "Potency": "17.4 µM (active)"}, {"smiles": "O=C(Nc1cccc(C2=NCCN2)c1)Nc1cccc(C2=NCCN2)c1", "activity change, negative = inhibition": "41.3% [at 23.6 µM]"}, {"smiles": "CCOC(=O)C(=O)c1csc(NC=O)n1", "Potency": "inactive"}, {"smiles": "Cc1ccccc1C", "Potency": "inactive"}, {"smiles": "C=COCCOCCOC=C", "Potency": "inactive"}, {"smiles": "CCOC(=O)CCCCCCCCC(=O)OCC", "Potency": "inactive"}, {"smiles": "CC(=O)c1ccc2c(c1)CCCC2", "Potency": "inactive"}, {"smiles": "O=C(/C=C/c1ccccc1)NCCO", "Potency": "inactive"}, {"smiles": "O=CN1CCOCC1", "Potency": "inactive"}, {"smiles": "COc1ccc(OC)c(NC(=O)CC(C)=O)c1", "Potency": "22.4 µM (active)"}, {"smiles": "CC(C)COC(=O)COc1ccc(Cl)cc1Cl", "Potency": "inactive"}, {"smiles": "O=C(O)c1ccccc1C(=O)OCc1ccccc1", "Potency": "inactive"}, {"smiles": "CC(C)CCO", "Potency": "inactive"}, {"smiles": "C=CCCCCCCCCCCC", "activity change, negative = inhibition": "4% [at 10.5 µM]"}, {"smiles": "CC(=O)Nc1ccc(C)cc1", "Potency": "inactive"}, {"smiles": "CCCCC(CC)C(=O)OC(C)C", "note": "(stereo not given)", "Potency": "inactive"}, {"smiles": "CCCO", "Potency": "inactive"}]}]}
